{"source": "PubChem BioAssay AID2546", "about": "(National Center for Advancing Translational Sciences (NCATS), 2010)", "note": "Screen size: about 310,000 compounds; about 11,000 (3.5%) were called active. Inconclusive results (about 8%) are left out. Calls come from the whole dose curve; as a rule, active = well fitted inhibition curve with a large enough effect; inconclusive = small, poorly fitted or top-dose-only effect, or effect the other way; inactive = flat fitted curve, though single readings scatter. The list comes from a sample in which actives are over-represented; it also holds similar structures and randomly drawn compounds. A call without a number means that no potency is given here. Potency is the fitted concentration of half-maximal effect.", "data": [{"assay": "VP16 counterscreen qHTS for inhibitors of ROR gamma transcriptional activity;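 note: Gal4-VP16 expression switched on by copper sulfate through the metallothionein promoter; nearly all actives have a fitted effect of over 50% in size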", "details": "Drosophila S2 Gal4-VP16 UAS-luciferase, luminescence, 20 h; series mostly up to 53.6 µM", "values": [{"molecule": "CS(=O)(=O)c1ccc(Cl)c(NC(=O)Nc2ccccc2)c1", "Potency": "inactive"}, {"molecule": "COc1ccc(C(=O)NC(=S)NC2CCCCC2)cc1", "Potency": "6.31 µM (active)"}, {"molecule": "CN1c2ccc([N+](=O)[O-])cc2C(C)(C)C12C=Cc1cc(C(=O)O)ccc1O2", "note": "(stereo not drawn)", "Potency": "inactive"}, {"molecule": "COc1ccc(OCC(O)CNCCNc2nccc(C(F)(F)F)n2)cc1", "note": "(stereo not drawn)", "Potency": "inactive"}, {"molecule": "CCCCCCCCn1c2c(c(=N)c3c1CCC3)CCCC2", "Potency": "2.51 µM (active)"}, {"molecule": "CCn1c(/C=C/c2ccc([N+](=O)[O-])o2)nc2ccccc2c1=O", "Potency": "11.2 µM (active)"}, {"molecule": "COc1cccc(-n2cc(C(=O)O)c3ccccc3c2=O)c1", "Potency": "inactive"}, {"molecule": "O=C(NCCOCc1ccc(Cl)cc1)c1ncn[nH]1", "Potency": "inactive"}, {"molecule": "O=C(N/N=C/c1ccc(OCc2ccccc2)cc1)c1ccc(O)cc1", "Potency": "11.2 µM (active)"}, {"molecule": "COc1cccc(NC(=O)N2C3CCCC2CC(NC(C)=O)C3)c1", "note": "(stereo not drawn)", "Potency": "inactive"}, {"molecule": "Cc1c(C)c2ccc(OCC(=O)N3CCC(C(=O)O)CC3)c(C)c2oc1=O", "Potency": "inactive"}, {"molecule": "COc1ccc(CNC(=O)Cc2ccc(-c3ccccc3)cc2)cc1OC", "Potency": "inactive"}, {"molecule": "O=C(NCCN1CCCC(O)C1)c1cc(COc2c(F)cccc2F)on1", "note": "(stereo not drawn)", "Potency": "inactive"}, {"molecule": "O=C(NC(=S)NC1CCCCC1)c1ccc(Cl)cc1", "Potency": "inactive"}, {"molecule": "COc1ccc(C=C(C#N)C#N)c(CSc2ccccn2)c1", "Potency": "15.8 µM (active)"}, {"molecule": "Oc1ccccc1C1=NN(c2ccccc2)C(c2ccccc2)C1", "note": "(stereo not drawn)", "Potency": "inactive"}, {"molecule": "CC(C)NC(=O)C(c1ccc(F)cc1)N(C(=O)CCC(=O)Nc1ccccn1)c1ccccc1F", "note": "(stereo not drawn)", "Potency": "inactive"}, {"molecule": "COc1ccc(NC(=O)c2cc(-c3cc(OC)c(OC)c(OC)c3)nc3ccccc23)c(OC)c1", "Potency": "inactive"}, {"molecule": "CC1CCC(NS(=O)(=O)c2ccc3c(c2)CC(=O)N3)CC1", "note": "(stereo not drawn)", "Potency": "inactive"}, {"molecule": "CNC(=O)C(NC(=O)c1ccccc1)=C(C)C", "Potency": "inactive"}, {"molecule": "N=c1oc2ccccc2cc1C(=O)N/N=C/c1ccccc1", "Potency": "inactive"}, {"molecule": "NS(=O)(=O)c1ccc(CCNC(=S)Nc2ccc(S(N)(=O)=O)cc2)cc1", "Potency": "inactive"}, {"molecule": "S=c1[nH]nc(-c2cc(-c3ccsc3)n[nH]2)n1-c1ccccc1", "Potency": "inactive"}, {"molecule": "O=C(CCc1ccccc1)NNC(=O)c1ccc(Br)cc1", "Potency": "inactive"}, {"molecule": "COCCN(CC(=O)Nc1ccccc1C)S(=O)(=O)c1ccc(S(=O)(=O)N2CCCC2)cc1", "activity, negative = inhibition": "-1.46% [at 0.365 µM] (inactive)"}, {"molecule": "COc1ccc(C(=O)NNC(=S)NC(=O)c2ccccc2)cc1", "Potency": "8.91 µM (active)"}, {"molecule": "Cc1nc2ccc(C(=O)O)cc2[nH]1", "Potency": "inactive"}, {"molecule": "CC(C)n1c(=S)[nH]c2cc(C(F)(F)F)ccc21", "Potency": "10 µM (active)"}, {"molecule": "Cc1ccc(NC(=O)CCC(=O)c2ccc(Br)cc2)cc1", "Potency": "inactive"}, {"molecule": "O=C(N/N=C\\C1CC=CCC1)c1ccc(Br)o1", "note": "(stereo not drawn)", "Potency": "inactive"}, {"molecule": "O=C(COC(=O)c1n[nH]c2ccccc12)NCc1ccccc1", "Potency": "inactive"}, {"molecule": "COc1ccc(CNC(=O)c2cc(C(=O)C3CC3)c[nH]2)cc1", "Potency": "22.4 µM (active)"}, {"molecule": "Cc1ccccc1C(=O)N1CCN(c2ccc(NC(=O)c3cccs3)cc2)CC1", "Potency": "inactive"}, {"molecule": "CCC1(C)Cc2c(sc3nc(SC)[nH]c(=O)c23)CO1", "note": "(stereo not drawn)", "Potency": "inactive"}, {"molecule": "O=C(Nc1ccn(Cc2ccccc2)n1)c1cccc(F)c1", "Potency": "inactive"}, {"molecule": "COc1ccccc1NC(=O)/C=C/C(=O)O", "Potency": "inactive"}, {"molecule": "Cc1cccn2cc(-c3cccc(S(=O)(=O)N4CCCCC4)c3)nc12", "Potency": "inactive"}, {"molecule": "O=c1c([N+](=O)[O-])cc(C(F)(F)F)cn1Cc1cccc(Cl)c1", "Potency": "inactive"}, {"molecule": "O=C(/C=C/c1ccco1)Nc1cccc(-c2nc3ccccc3[nH]2)c1", "Potency": "inactive"}, {"molecule": "COc1ccccc1C(=O)N/C(=C/c1ccco1)C(=O)Nc1ccc(C(=O)O)cc1", "Potency": "inactive"}, {"molecule": "Cc1ccccc1NCC(=O)N/N=C\\c1ccc([N+](=O)[O-])s1", "Potency": "inactive"}, {"molecule": "CC(=O)Nc1ccc(NC(=O)[C@@H](NC(=O)c2cccc(C)c2)C(C)C)cc1", "Potency": "inactive"}, {"molecule": "CN(C)S(=O)(=O)c1ccc(NC(=O)COC(=O)c2n[nH]c3ccccc23)cc1", "Potency": "8.91 µM (active)"}, {"molecule": "C/C=C/C=N/NC(=O)c1ccncc1", "Potency": "inactive"}, {"molecule": "COc1ccc(C(=O)NC2CC2)cc1OC1CCN(C/C=C/c2ccccc2)CC1", "Potency": "inactive"}, {"molecule": "Cc1ccc(Nc2nc(-c3ccc(O)cc3O)cs2)nc1", "Potency": "11.2 µM (active)"}, {"molecule": "CCC1(C)Cc2c(sc3[nH]c(=S)n(Cc4ccccc4)c(=O)c23)CO1", "note": "(stereo not drawn)", "Potency": "1.26 µM (active)"}, {"molecule": "Cc1ccc(Nc2ncnc3c2cnn3C)c(C)c1", "Potency": "inactive"}, {"molecule": "CCCCc1cc(=O)oc2c(C)c(OCC(=O)N3CCC(C(N)=O)CC3)ccc12", "Potency": "inactive"}, {"molecule": "COc1ccc2ccccc2c1/C=N/NC(=O)c1cc(C)[nH]n1", "Potency": "inactive"}, {"molecule": "c1ccc2[nH]c(-c3nc4ccccc4[nH]3)nc2c1", "Potency": "10 µM (active)"}, {"molecule": "Cc1cccc(C(=O)O)c1", "Potency": "inactive"}, {"molecule": "CC(=O)Nc1cccc(NC(=O)c2c(-c3ccccc3)noc2C)c1", "Potency": "inactive"}, {"molecule": "Cc1nnc(SCC(N)=O)n1CC1CCCO1", "note": "(stereo not drawn)", "Potency": "inactive"}, {"molecule": "Cc1cccc(CCNS(=O)(=O)c2ccc3c(c2)NC(=O)CO3)c1", "Potency": "inactive"}, {"molecule": "Cc1cc(Cl)c(S(=O)(=O)NCc2cccnc2)cc1OCC(N)=O", "Potency": "inactive"}, {"molecule": "CSc1nc2ccccc2c(=O)n1Cc1ccc(F)cc1", "activity, negative = inhibition": "7.17% [at 10 µM] (inactive)"}, {"molecule": "Cc1[nH]c(C)c(S(=O)(=O)N2CCN(c3cccc(C(F)(F)F)c3)CC2)c1C(=O)N1CCCC1", "Potency": "inactive"}, {"molecule": "O=C(Nc1ccc2c(c1)nc1n2CCCCC1)c1cc(S(=O)(=O)N2CCOCC2)ccc1Cl", "Potency": "12.6 µM (active)"}, {"molecule": "COc1ccc2cc(C(=O)C3CCCN(C(=O)c4sc(C)nc4C)C3)ccc2c1", "note": "(stereo not drawn)", "Potency": "inactive"}, {"molecule": "O=S(=O)(c1cccc(Cn2nnc(-c3ccc(F)cc3)n2)c1)N1CCOCC1", "Potency": "11.2 µM (active)"}, {"molecule": "Cc1cc(C(=O)NCCc2ccc(Cl)cc2)c(C)o1", "Potency": "inactive"}, {"molecule": "Cc1ccc(CNC(=O)CCS(=O)(=O)c2ccc3c(c2)CC(C)N3C(=O)C2CC2)o1", "note": "(stereo not drawn)", "Potency": "inactive"}, {"molecule": "C[C@H](NC(=O)[C@@H]1Cc2ccccc2CN1C(=O)OC(C)(C)C)C(=O)NC1CCCC1", "Potency": "inactive"}, {"molecule": "CCc1ccc(NC(=O)CN2CCC(C(=O)c3ccc(OC)cc3)CC2)cc1", "Potency": "inactive"}, {"molecule": "COc1ccc(-n2nc(C(=O)NCC(=O)N3CCCCCC3)c3ccccc3c2=O)cc1Cl", "Potency": "inactive"}, {"molecule": "COc1ccc(NC(=O)CCCC2CCCCC2)c(OC)c1", "Potency": "inactive"}, {"molecule": "COc1ccc(C(=O)NC(=S)N2CCNC(=O)C2CC(=O)OC(C)C)cc1", "note": "(stereo not drawn)", "Potency": "10 µM (active)"}, {"molecule": "C/C(=N\\NC(=S)NCc1ccccc1)C1CCCCC1", "Potency": "1 µM (active)"}, {"molecule": "CC(CC(=O)N1CCN(c2ccccc2)CC1)S(=O)(=O)c1ccc2c(c1)NC(=O)CS2", "note": "(stereo not drawn)", "Potency": "inactive"}, {"molecule": "Cc1cc(C(=O)NCCCc2ccccc2)no1", "Potency": "inactive"}, {"molecule": "CCCC(C)c1nnc(NC(=O)C2CC(=O)N(c3ccc(OCC)cc3)C2)s1", "note": "(stereo not drawn)", "Potency": "inactive"}, {"molecule": "O=C(CSc1ccc(-c2ccccn2)nn1)Nc1ccccc1", "Potency": "inactive"}, {"molecule": "N#CCC(=O)NC1CCC(CC2CCC(NC(=O)CC#N)CC2)CC1", "note": "(stereo not drawn)", "Potency": "inactive"}, {"molecule": "Cc1cc(C)cc(NC(=S)NCCc2c[nH]c3ccccc23)c1", "Potency": "12.6 µM (active)"}, {"molecule": "CSc1ncc(C(=O)NCCCc2ccccc2)c(C)n1", "Potency": "inactive"}, {"molecule": "O=C(NCCCc1ccccc1)C(=O)c1c[nH]c2ccccc12", "Potency": "inactive"}, {"molecule": "COc1ccc(NC(=O)CSc2nc(SC)ns2)c(OC)c1", "Potency": "inactive"}, {"molecule": "Cc1ccc(C(C)C)c(OCCSc2nc3ccccc3n2CC(=O)O)c1", "Potency": "inactive"}, {"molecule": "C=C1/C(=C\\C=C2\\CCCC3(C)C2CCC3C(C)/C=C/C(O)C2CC2)CC(O)CC1O", "note": "(stereo not drawn)", "Potency": "12.6 µM (active)"}, {"molecule": "CCN(C(=O)c1cc([N+](=O)[O-])ccc1NCc1cccnc1)c1ccccc1", "Potency": "inactive"}, {"molecule": "Cc1ccc(NC(=O)NC(=O)c2ccccc2)cc1F", "Potency": "inactive"}, {"molecule": "O=C(Cc1ccccc1)N1N=C(c2ccncc2)CC1(O)C(F)(F)F", "note": "(stereo not drawn)", "Potency": "inactive"}, {"molecule": "COc1ccc(-c2nc(N)ncc2-c2ccc(Cl)cc2)c(O)c1", "Potency": "inactive"}, {"molecule": "Cc1cccc(-c2nc(CS(=O)CC(=O)NC(C)CCc3ccccc3)c(C)o2)c1", "note": "(stereo not drawn)", "Potency": "inactive"}, {"molecule": "Cc1nnnn1/C(=C\\c1ccccc1)C(=O)OCC(=O)N1CC2(C)CC1CC(C)(C)C2", "note": "(stereo not drawn)", "Potency": "10 µM (active)"}, {"molecule": "COc1cccc(-c2nc(CS(=O)CC(=O)NCc3ccc(F)cc3)c(C)o2)c1", "note": "(stereo not drawn)", "Potency": "inactive"}, {"molecule": "O=C(CC1C(=O)NCCN1C(=O)c1ccc([N+](=O)[O-])cc1)Nc1cccc(Cl)c1", "note": "(stereo not drawn)", "Potency": "inactive"}, {"molecule": "COc1ccccc1/C=C/C(=O)NC1CC2CCC1C2", "note": "(stereo not drawn)", "Potency": "inactive"}, {"molecule": "CC(C)(C)C(=O)Cn1c(NCCO)nc2ccccc21", "Potency": "inactive"}, {"molecule": "Cc1ccccc1NC(=O)c1ccccc1NS(=O)(=O)c1cccc2cccnc12", "Potency": "inactive"}, {"molecule": "O=C(Nc1nc2ccc([N+](=O)[O-])cc2s1)c1ccc(S(=O)(=O)N2CCCc3ccccc32)cc1", "Potency": "3.98 µM (active)"}, {"molecule": "CCOC(=O)N1CCN(Cc2nc3cc(NC(=O)CC)ccc3n2CC)CC1", "Potency": "inactive"}, {"molecule": "O=C(CN1CCCCCC1)Nc1c(Cl)cc(Cl)cc1Cl", "Potency": "inactive"}, {"molecule": "CCc1ccc(-c2cc3c(=O)n(CC(=O)NCCCN4CCN(Cc5ccccc5)CC4)nc(C)n3n2)cc1", "Potency": "inactive"}, {"molecule": "Cc1ccn2c(c1)nc(=O)c1cc(S(=O)(=O)N3CCC(C)CC3)ccc12", "Potency": "inactive"}, {"molecule": "O=C(O)c1ccc(N/N=C/c2ccc3ncccc3c2)cc1", "Potency": "0.398 µM (active)"}, {"molecule": "COc1ccc(/C=N/NC(=O)c2ccc3c(c2)OCCO3)c(OC)c1", "Potency": "inactive"}, {"molecule": "CN(C)Cc1c(O)ccc2c(=O)c(-c3ccccc3Cl)coc12", "Potency": "inactive"}, {"molecule": "CCCCC(C(=O)OCC(=O)c1ccc(OC)cc1)N1C(=O)c2ccccc2C1=O", "note": "(stereo not drawn)", "Potency": "inactive"}, {"molecule": "Cc1nn(Cc2ccccc2)c(Cl)c1C(=O)OC1CCOC1=O", "note": "(stereo not drawn)", "Potency": "inactive"}, {"molecule": "CN(c1ccccc1)S(=O)(=O)c1ccc2[nH]c(=O)[nH]c2c1", "Potency": "inactive"}, {"molecule": "Cc1cccc(C(=O)Nc2nnc(Cc3c[nH]c4ccccc34)s2)c1", "Potency": "inactive"}]}]}
